# Positions count from the first letter of the chain named. The full ranking holds about 16,000 sequences; the median of “ka relative to ugcaugu” is about 0.0091, and the highest 2% start at about 0.032. The sample as a whole holds a higher share of the highest values than the screen did.
# T1: RBFOX1 RRM (Homo sapiens, UniProt Q9NWB1 109-208)
# T1 sequence: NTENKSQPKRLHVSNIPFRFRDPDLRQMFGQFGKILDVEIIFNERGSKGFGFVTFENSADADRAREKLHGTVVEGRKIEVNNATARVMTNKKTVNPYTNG
# B1: GUAUAGC (DNA:RNA)
# RNA: GGGAGACCGGAAUUCAGAUUGUCCGUAUAGCUUAAAUCCCGUCGUAGCCACCA
# DNA 1: CAATCTGAATTCCGGTCTCCC
# DNA 2: TGGTGGCTACGACGGGATT
# B2: GGGUUCG (DNA:RNA)
# RNA: B1 RNA with U26G, A27G, A29U, G30C, C31G
# DNA 1: CAATCTGAATTCCGGTCTCCC
# DNA 2: TGGTGGCTACGACGGGATT
# B3: GGGUUUC (DNA:RNA)
# RNA: B1 RNA with U26G, A27G, A29U, G30U
# DNA 1: CAATCTGAATTCCGGTCTCCC
# DNA 2: TGGTGGCTACGACGGGATT
# B4: GUGCGGG (DNA:RNA)
# RNA: B1 RNA with A27G, U28C, A29G, C31G
# DNA 1: CAATCTGAATTCCGGTCTCCC
# DNA 2: TGGTGGCTACGACGGGATT
# B5: GGGGUUC (DNA:RNA)
# RNA: B1 RNA with U26G, A27G, U28G, A29U, G30U
# DNA 1: CAATCTGAATTCCGGTCTCCC
# DNA 2: TGGTGGCTACGACGGGATT
# B6: UUCCGGG (DNA:RNA)
# RNA: B1 RNA with G25U, A27C, U28C, A29G, C31G
# DNA 1: CAATCTGAATTCCGGTCTCCC
# DNA 2: TGGTGGCTACGACGGGATT
# B7: GGGUUCU (DNA:RNA)
# RNA: B1 RNA with U26G, A27G, A29U, G30C, C31U
# DNA 1: CAATCTGAATTCCGGTCTCCC
# DNA 2: TGGTGGCTACGACGGGATT
# B8: GGGUUCC (DNA:RNA)
# RNA: B1 RNA with U26G, A27G, A29U, G30C
# DNA 1: CAATCTGAATTCCGGTCTCCC
# DNA 2: TGGTGGCTACGACGGGATT
# B9: GCGGGGG (DNA:RNA)
# RNA: B1 RNA with U26C, A27G, U28G, A29G, C31G
# DNA 1: CAATCTGAATTCCGGTCTCCC
# DNA 2: TGGTGGCTACGACGGGATT
# B10: CGGGUUC (DNA:RNA)
# RNA: B1 RNA with G25C, U26G, A27G, U28G, A29U, G30U
# DNA 1: CAATCTGAATTCCGGTCTCCC
# DNA 2: TGGTGGCTACGACGGGATT
# B11: UCGUGUC (DNA:RNA)
# RNA: B1 RNA with G25U, U26C, A27G, A29G, G30U
# DNA 1: CAATCTGAATTCCGGTCTCCC
# DNA 2: TGGTGGCTACGACGGGATT
# B12: AGCGUAU (DNA:RNA)
# RNA: GGGAGACCGGAAUUCAGAUUGUCCAGCGUAUUUAAAUCCCGUCGUAGCCACCA
# DNA 1: CAATCTGAATTCCGGTCTCCC
# DNA 2: TGGTGGCTACGACGGGATT
# B13: CCUGAUG (DNA:RNA)
# RNA: B12 RNA with A25C, G26C, C27U, U29A, A30U, U31G
# DNA 1: CAATCTGAATTCCGGTCTCCC
# DNA 2: TGGTGGCTACGACGGGATT
# B14: GCGUCGC (DNA:RNA)
# RNA: B1 RNA with U26C, A27G, A29C
# DNA 1: CAATCTGAATTCCGGTCTCCC
# DNA 2: TGGTGGCTACGACGGGATT
# B15: GUGAUAC (DNA:RNA)
# RNA: B1 RNA with A27G, U28A, A29U, G30A
# DNA 1: CAATCTGAATTCCGGTCTCCC
# DNA 2: TGGTGGCTACGACGGGATT
# B16: CCGUGAG (DNA:RNA)
# RNA: B12 RNA with A25C, G26C, C27G, G28U, U29G, U31G
# DNA 1: CAATCTGAATTCCGGTCTCCC
# DNA 2: TGGTGGCTACGACGGGATT
# B17: GAACUGU (DNA:RNA)
# RNA: B1 RNA with U26A, U28C, A29U, C31U
# DNA 1: CAATCTGAATTCCGGTCTCCC
# DNA 2: TGGTGGCTACGACGGGATT
# B18: GUGGAGA (DNA:RNA)
# RNA: B1 RNA with A27G, U28G, C31A
# DNA 1: CAATCTGAATTCCGGTCTCCC
# DNA 2: TGGTGGCTACGACGGGATT
# B19: GGAUUGU (DNA:RNA)
# RNA: B1 RNA with U26G, A29U, C31U
# DNA 1: CAATCTGAATTCCGGTCTCCC
# DNA 2: TGGTGGCTACGACGGGATT
# B20: GGAUGUC (DNA:RNA)
# RNA: B1 RNA with U26G, A29G, G30U
# DNA 1: CAATCTGAATTCCGGTCTCCC
# DNA 2: TGGTGGCTACGACGGGATT
# B21: GUGGAUG (DNA:RNA)
# RNA: B1 RNA with A27G, U28G, G30U, C31G
# DNA 1: CAATCTGAATTCCGGTCTCCC
# DNA 2: TGGTGGCTACGACGGGATT
# B22: GGGAUGU (DNA:RNA)
# RNA: B12 RNA with A25G, C27G, G28A, A30G
# DNA 1: CAATCTGAATTCCGGTCTCCC
# DNA 2: TGGTGGCTACGACGGGATT
# B23: CCGGAUG (DNA:RNA)
# RNA: B12 RNA with A25C, G26C, C27G, U29A, A30U, U31G
# DNA 1: CAATCTGAATTCCGGTCTCCC
# DNA 2: TGGTGGCTACGACGGGATT
# B24: GGAGAUG (DNA:RNA)
# RNA: B1 RNA with U26G, U28G, G30U, C31G
# DNA 1: CAATCTGAATTCCGGTCTCCC
# DNA 2: TGGTGGCTACGACGGGATT
# B25: GGAUGUU (DNA:RNA)
# RNA: B1 RNA with U26G, A29G, G30U, C31U
# DNA 1: CAATCTGAATTCCGGTCTCCC
# DNA 2: TGGTGGCTACGACGGGATT
# B26: CGGGAUG (DNA:RNA)
# RNA: B12 RNA with A25C, C27G, U29A, A30U, U31G
# DNA 1: CAATCTGAATTCCGGTCTCCC
# DNA 2: TGGTGGCTACGACGGGATT
# B27: GGAUGUG (DNA:RNA)
# RNA: B1 RNA with U26G, A29G, G30U, C31G
# DNA 1: CAATCTGAATTCCGGTCTCCC
# DNA 2: TGGTGGCTACGACGGGATT
# B28: GGGGAUG (DNA:RNA)
# RNA: B12 RNA with A25G, C27G, U29A, A30U, U31G
# DNA 1: CAATCTGAATTCCGGTCTCCC
# DNA 2: TGGTGGCTACGACGGGATT
# B29: UUGGAUG (DNA:RNA)
# RNA: B1 RNA with G25U, A27G, U28G, G30U, C31G
# DNA 1: CAATCTGAATTCCGGTCTCCC
# DNA 2: TGGTGGCTACGACGGGATT
# Target: T1, RBFOX1 RRM
# Assay: EMSA; HiTS-Eq, 1 nM pool, 10 min; buffer printed only for the single-RNA assays: 10 mM Tris pH 7.5, 150 mM NaCl, 3.4 mM EDTA, 0.001% NP-40, 30 C
# Conditions: tags: His6 N-terminal (pET28a); label: 5' 32P
# In short: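 Relative association constants, normalised to the cognate motif, were derived by comparing read counts of each RNA species with those of the control reaction. The RNA sequenced was the free fraction, separated by 8% native PAGE after a 10 min equilibration in 50 µL of 1 nM 5′-radiolabelled RNA (7 randomized nucleotides) with increasing concentrations of purified wild-type or mutant RbFox RRM.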
row,Binder,binding signal
1,B1,0.00925 KA relative to UGCAUGU
2,B2,0.026 KA relative to UGCAUGU
3,B3,0.0237 KA relative to UGCAUGU
4,B4,0.0167 KA relative to UGCAUGU
5,B5,0.0437 KA relative to UGCAUGU
6,B6,0.00531 KA relative to UGCAUGU
7,B7,0.0166 KA relative to UGCAUGU
8,B8,0.0348 KA relative to UGCAUGU
9,B9,0.0269 KA relative to UGCAUGU
10,B10,0.0418 KA relative to UGCAUGU
11,B11,0.0187 KA relative to UGCAUGU
12,B12,0.00639 KA relative to UGCAUGU
13,B13,0.0205 KA relative to UGCAUGU
14,B14,0.0157 KA relative to UGCAUGU
15,B15,0.00876 KA relative to UGCAUGU
16,B16,0.0105 KA relative to UGCAUGU
17,B17,0.0163 KA relative to UGCAUGU
18,B18,0.0173 KA relative to UGCAUGU
19,B19,0.0266 KA relative to UGCAUGU
20,B20,0.027 KA relative to UGCAUGU
21,B21,0.0371 KA relative to UGCAUGU
22,B22,0.048 KA relative to UGCAUGU
23,B23,0.00955 KA relative to UGCAUGU
24,B24,0.0269 KA relative to UGCAUGU
25,B25,0.0216 KA relative to UGCAUGU
26,B26,0.0412 KA relative to UGCAUGU
27,B27,0.0207 KA relative to UGCAUGU
28,B28,0.0389 KA relative to UGCAUGU
29,B29,0.0302 KA relative to UGCAUGU

# From paper PMC9911399, “Two distinct binding modes provide the RNA-binding protein RbFox with extraordinary sequence specificity”
